Screening results from PubChem BioAssay.
An excerpt weighted towards active compounds, which were near 4% of everything screened.
Mtb UGM inh: inhibitors of M. tuberculosis UDP-galactopyranose mutase; purified UGM, fluorescence polarization probe displacement; inhibition, % at 10 µM; 320,000 tested, 0.06% active; AID 504406; in the data active = inhibition above about 10%, passing the limit was not always enough
Rv3671c protease: inhibits the M. tuberculosis serine protease Rv3671c | inhibition, % at 5.96 µM | 320,000 tested, 0.048% active | P9WHR9; in the data active = inhibition above about 38%;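 note: extracellular domain of Rv3671c used as enzyme; 0% = enzyme with DMSO and 100% = no enzyme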
Target sequence (P9WHR9 whole entry, looked up, the tested form may be a part): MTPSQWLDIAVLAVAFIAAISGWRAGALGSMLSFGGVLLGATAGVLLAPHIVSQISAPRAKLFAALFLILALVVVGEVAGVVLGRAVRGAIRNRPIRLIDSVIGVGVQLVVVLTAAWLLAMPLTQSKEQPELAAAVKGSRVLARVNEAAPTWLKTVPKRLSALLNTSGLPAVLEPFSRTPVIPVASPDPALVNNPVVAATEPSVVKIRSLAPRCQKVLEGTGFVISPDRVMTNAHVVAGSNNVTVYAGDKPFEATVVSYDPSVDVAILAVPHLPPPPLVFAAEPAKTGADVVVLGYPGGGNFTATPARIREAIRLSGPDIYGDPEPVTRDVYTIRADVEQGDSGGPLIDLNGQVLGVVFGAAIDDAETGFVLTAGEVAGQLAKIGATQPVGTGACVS
FBA Mtb inh: inhibitors of M. tuberculosis fructose-bisphosphate aldolase. purified M. tuberculosis FBA, fluorescence read-out. inhibition, % at 1 µM. 360,000 tested, 2.3% active; in the data active = inhibition above about 27%;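 note: 0% = vehicle and 100% = reference inhibitor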
GDH-TPI counter: inhibits GDH-TPI coupling enzymes, artifact for Mtb FBA screen | GDH-TPI coupled enzyme counterscreen, NADH absorbance | inhibition, % at 4.8 µM | 360,000 tested, 1.2% active; in the data active = inhibition above about 30%;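 note: 0% = DMSO wells and 100% = wells lacking the enzyme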
RecA intein inh: Mtb RecA intein splicing inhibition. inhibition, % (concentration not given with the values). AID 2221. cell-free RecA intein splicing, fluorescence. 290,000 tested, 0.75% active; in the data active = inhibition above about 30%;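 note: 0% = vehicle wells and 100% = reference inhibitor control wells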
Mtb bLac sens: beta-lactam sensitization of Mtb H37Rv. M. tuberculosis H37Rv growth with meropenem, percent inhibition. inhibition, % at 25 µM. 330,000 tested, 0.27% active; call rule not given here;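 note: growth measured after seven days incubation then overnight dye step; 0% = bacteria only wells and 100% = bacteria with antibiotic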
Active calls of the source: *; ? = inconclusive; / = not tested or not shown; + = active, no number.

SMILES	Mtb UGM inh	Rv3671c protease	FBA Mtb inh	GDH-TPI counter	RecA intein inh	Mtb bLac sens
CN1CC=C2C(C#N)=C(N)C(C#N)(C#N)[C@H](c3cccs3)[C@H]2C1	3.5	-2.3	8.8	12.8	-23.3	-10.1
N=C1/C(=C\c2ccc(SCc3ccccc3)o2)C(=O)N=C2SC(CC(=O)N3CCOCC3)=NN12	-0.8	-14.8	-2.9	39.0*	-1.6	0.8
COc1ccc(/C=N/NC(=O)c2cccnc2)cc1COc1ccc(NC(C)=O)cc1	-0.9	-6.4	-7.8	31.0*	-1.1	-3.8
CCOc1ccc(-c2cncc3nccn23)cc1	/	/	+	6.2	/	/
COc1cc(/C=N/NC(=O)c2cccnc2)cc(Br)c1O	0.7	-3.4	1.9	44.2*	-1.7	4.3
O=C(Cn1cc(COc2c(Br)cc(F)cc2Br)nn1)c1ccc(O)cc1	/	/	-1.7	15.1	/	/
Clc1cccc(-c2cccc3nccn23)c1	/	/	+	15.6	/	/
COc1cccc(CNC(=O)c2ccc(CS(=O)Cc3ccc(C)cc3)o2)c1 (stereo unspecified)	-0.9	-9.3	0.8	-3.5	-1.1	-0.8
O=C(Nc1ccc(C(=O)O)cc1)/C(=C\C=C\c1ccccc1)NC(=O)c1cccc(Br)c1	3.8	-28.6	-2.7	42.1*	13.8	-0.5
COc1cccc(N/C=C(\C#N)c2ccc(OCCCF)cc2)c1	-0.1	8.3	1.6	33.2*	-1.9	12.9
COc1ccc2c(CC(=O)NCC3CCC(C(=O)O)CC3)cc(=O)oc2c1 (stereo unspecified)	-1.4	0.1	132.7*	24.8	-0.9	-2.2
CC(C)c1csc(CN2CCC(n3nccc3NC(=O)Cc3ccccc3)CC2)n1	-3.4	-7.5	4.0	2.8	1.8	?
Cc1ccc(NC(=O)c2ccc(NS(=O)(=O)c3ccc4[nH]c(=O)[nH]c4c3)cc2)nc1	3.4	-8.3	-1.3	13.0	2.1	-1.1
Cc1cc2n(n1)C(c1ccco1)Nc1ccccc1-2 (stereo unspecified)	-0.7	0.7	7.0	-3.4	0.3	-8.3
CCN(CC)c1ccc(C(=O)n2cnc3ccccc32)cc1	-1.2	-2.2	0.1	39.6*	12.4	/
O=Cc1cn(-c2ccccc2)nc1-c1ccccc1	-0.4	-5.0	0.7	4.3	1.6	-10.0
CN1CCN(C(=O)c2ccc(-c3cnc4cccnn34)cc2)CC1	/	/	+	3.5	/	/
Cc1cccc(-c2cc(C(=O)NCc3ccccn3)c3ccccc3n2)c1	-2.5	-4.5	13.6	7.9	-1.0	6.9
O=C(O)C(c1ccccc1)C(O)C1CCCC1 (stereo unspecified)	/	/	-0.1	0.4	/	/
COc1cc(/C=C/c2[nH]c(=O)[nH]c(=O)c2[N+](=O)[O-])cc(OC)c1O	-0.8	/	-3.6	30.8*	-6.3	3.4
Cc1cc(C)n2cc(CSc3ccc(Br)cc3)nc2n1	0.6	3.5	8.0	1.2	2.8	-7.3
CN(CC(=O)Nc1ccccc1Cl)C(=O)COC(=O)CCN1C(=O)C2CC=CCC2C1=O (stereo unspecified)	2.6	-5.8	-1.3	-2.1	6.0	-3.9
O=C(O)c1cccc(N/N=C(\N=Nc2ccccc2)c2ccccc2)c1	-0.4	18.8	1.1	5.8	40.7*	87.6
CC1=Nc2ccccc2/C1=C\c1nc(-c2ccc(C(F)(F)F)cc2)oc1O	11.9*	5.1	0.9	4.7	-2.3	99.3
O=C(Nc1cccc(C(=O)O)c1)/C(=C\C=C\c1ccccc1)NC(=O)c1ccccc1	1.4	-0.3	-7.3	33.0*	-5.5	4.3
SMILES	Mtb UGM inh	Rv3671c protease	FBA Mtb inh	GDH-TPI counter	RecA intein inh	Mtb bLac sens
Cc1ccc(CNC(=O)c2ccc3c(c2)NC(=O)CS3)cc1	-0.7	-0.8	0.0	1.7	0.3	0.5
COc1cc(N)c(Cc2nccc3cc(OC)c(OC)cc23)cc1OC	4.0	10.7	1.2	7.0	45.7*	-0.1
COc1ccccc1OCCN1C(=O)S/C(=C\c2ccco2)C1=O	-1.2	1.4	-7.9	34.3*	2.9	-2.7
Cc1cccc(OCCn2nnc3ccccc32)c1C	0.2	5.8	2.2	14.7	2.1	11.1
Cc1ccc(Cc2c(-c3ccc(Cl)cc3)nc3cc(C)ccn23)cc1	/	/	9.7	17.5	/	/
COc1cccc(-c2ccc3c(c2)O[C@@H](CN(C)C(=O)C2CCOCC2)[C@H](C)CN([C@H](C)CO)S3(=O)=O)c1	/	/	6.9	-12.3	/	/
CNC(=S)N(CCN(C)C)Cc1cc2cc3c(cc2[nH]c1=O)OCO3	1.2	-4.8	21.4	21.4	-1.6	-5.8
O=C(Nc1ccc2c(c1)CCC2)c1ccc(F)cc1	0.4	-5.0	116.9*	5.9	3.0	14.3
Fc1cnc(Cl)nc1NC1CCCCC1	0.3	-3.8	-3.2	-5.7	-0.4	4.9
CCOC(=O)/C(C#N)=C1/C=CN(c2ccccc2)C=N1	0.2	-1.5	0.0	38.3*	1.2	-3.0
N#CCc1ccc(-c2cccc3nccn23)cc1	/	/	+	8.4	/	/
COc1ccc2cc(C(=O)O)ccc2c1	-1.0	8.2	4.8	10.0	-1.3	2.0
CCOC(=O)c1c(=O)n(O)c2ccc(OC)cc2[n+]1[O-]	14.6*	-5.4	-15.1	8.8	/	-2.0
COc1ccc(Cl)cc1C=CC=NNS(=O)(=O)c1ccc(C)cc1	/	/	0.0	37.1*	/	/
C/C(CC(=O)Nc1ccc2c(c1)OCCO2)=N\NC(=O)COc1ccccc1C	0.9	-7.0	1.4	0.8	/	-7.2
CC(=O)Nc1ccc(S(=O)(=O)Nc2cc(C)cn(Cc3ccccc3)c2=O)cc1	-2.0	-7.3	69.6*	8.3	0.3	-11.0
O=C1N/C(=N/N=C/c2ccc(O)cc2)SC1Cc1ccccc1 (stereo unspecified)	2.2	-25.7	-5.0	62.0*	-3.4	19.0
Oc1ccccc1-c1nnc2n1CCCCC2	-1.1	/	5.5	0.0	0.6	-5.1
N#Cc1cc2c(=O)n3ccccc3nc2n(CCCN2CCOCC2)c1=O	5.2	9.4	+	13.8	-443.9	-5.7
COC(=O)c1ccc(-c2ncc[nH]2)cc1	-0.1	2.1	+	2.6	-5.4	-5.7
N#CC(C(=O)NC1CC1)c1nc2ccccc2nc1N1CCCC1 (stereo unspecified)	-1.4	-2.2	60.6*	19.7	-76.2	62.4
COc1ccc(/C=C/C(=O)NC(=S)NNC(=O)[C@H]2C[C@@H]2c2ccccc2)cc1OC	0.9	-1.1	1.1	43.5*	0.1	-2.6
CCCCN1C(=O)C(CC(=O)NCCCCc2ccccc2)CC(C(=O)N(C)C)=C1C (stereo unspecified)	/	/	1.1	15.5	/	/
COc1ccccc1N1CCN(C(=O)c2cc3c(s2)-c2ccccc2OC3)CC1	-2.4	3.8	7.6	13.5	6.9	1.1
CCOC(=O)c1cc2c(nc1N)CC(C)(C)OC2	-4.4	5.0	163.7*	20.0	-1.1	-5.4
CCC[C@@H](NS(=O)(=O)c1ccc(C)cc1)C(=O)Oc1ccc2c3c(c(=O)oc2c1)CCC3	-3.5	-8.4	+	13.2	-0.5	65.9
COC(=O)[C@]1(C)N[C@H](c2ccc(-c3cccc(Cl)c3)cc2)[C@@H]2C(=O)N(C)C(=O)[C@@H]21	-2.5	3.3	1.1	-4.0	/	-4.0
